According to PubChem BioAssay (Tox21):
Records with an inconclusive call do not appear. Calls of active or inactive are those of the source. Calls come from the whole dose curve.

How the values were obtained:
[1] = molecular target: Acetylcholinesterase (Homo sapiens) (UniProt P22303); assay: Acetylcholinesterase (AChE) small molecule antagonists: colormetric cell-based qHTS assay (AID 1347395); note: nearly all actives have a fitted effect of over 30% in size
In short: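 AChE inhibition read colorimetrically via DTNB–thiocholine in SH-SY5Y cells. Compound 30 min, substrate 90 min, both 37 C.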

[2] = molecular target: Acetylcholinesterase (Homo sapiens) (UniProt P22303); assay: Acetylcholinesterase (AChE) small molecule antagonists: enzyme-based qHTS assay (AID 1347397); settings: Potency: AChE enzyme activity inhibition; outcome: AChE enzyme activity inhibition; note: nearly all actives have a fitted effect of over 55% in size
In short: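 rhAChE 50 mU/mL (dispensed) + cpd or DMSO, 30 min RT; add DTNB/acetylthiocholine cocktail, 10 min RT; colorimetric thiocholine readout. qHTS, 1536-well format.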

[3] = molecular target: Acetylcholinesterase (Homo sapiens) (UniProt P22303); assay: Acetylcholinesterase (AChE) small molecule antagonists: fluorescence cell-based qHTS assay (AID 1347398); settings: Potency: AChE activity; outcome: AChE activity; note: nearly all actives have a fitted effect of over 50% in size
In short: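 Read-out is Thiolite Green fluorescence at Ex/Em = 490/520 nm, formed by reaction with thiocholine released when cellular AChE in SH-SY5Y cells hydrolyzes acetylthiocholine. Compounds were preincubated 30 min at 37 C before substrate.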

[4] = molecular target: Acetylcholinesterase (Homo sapiens) (UniProt P22303); assay: Acetylcholinesterase (AChE) small molecule antagonists: enzyme-based qHTS assay with human liver microsomes (AID 1347399); settings: Potency: qHTS inhibition; outcome: qHTS inhibition; note: nearly all actives have a fitted effect of over 60% in size
In short: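 Recombinant human AChE (50 mU/mL in the enzyme mix) and human liver microsomes (0.25 mg/mL final) were preincubated with compound and NADPH (0.25 mg/mL final) for 30 min at 37 C. Acetylthiocholine/DTNB was then added; thiocholine was read colorimetrically after 10 min at room temperature.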
% is set by controls: 0 for no effect and ±100 for the full control effect.

Chain of Acetylcholinesterase (Homo sapiens) (P22303 whole entry, looked up): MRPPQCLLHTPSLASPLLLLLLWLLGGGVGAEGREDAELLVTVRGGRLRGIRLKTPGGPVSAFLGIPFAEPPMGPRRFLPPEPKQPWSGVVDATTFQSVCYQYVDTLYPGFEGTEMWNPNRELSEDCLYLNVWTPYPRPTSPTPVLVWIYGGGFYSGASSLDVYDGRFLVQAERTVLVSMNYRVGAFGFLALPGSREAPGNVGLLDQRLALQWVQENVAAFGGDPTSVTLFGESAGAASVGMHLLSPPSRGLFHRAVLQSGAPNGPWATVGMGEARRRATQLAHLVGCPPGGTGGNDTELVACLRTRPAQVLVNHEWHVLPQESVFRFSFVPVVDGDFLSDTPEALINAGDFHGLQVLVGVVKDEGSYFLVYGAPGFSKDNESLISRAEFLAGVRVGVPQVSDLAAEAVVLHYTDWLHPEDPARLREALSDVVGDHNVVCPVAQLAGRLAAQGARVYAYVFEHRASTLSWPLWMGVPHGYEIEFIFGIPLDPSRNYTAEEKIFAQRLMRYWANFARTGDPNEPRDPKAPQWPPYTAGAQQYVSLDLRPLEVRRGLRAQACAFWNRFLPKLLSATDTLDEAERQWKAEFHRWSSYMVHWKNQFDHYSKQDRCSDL

CC(=O)OCCN(CCOC(C)=O)c1ccc(N=Nc2ccc([N+](=O)[O-])cc2C#N)cc1
inactive: Potency [1] | Potency [2] | Potency [3] | Potency [4]

CC#C[C@]1(O)CC[C@H]2[C@@H]3CCC4=CC(=O)CCC4=C3[C@@H](c3ccc(N(C)C)cc3)C[C@@]21C
inactive: Potency [1] | Potency [2] | Potency [3] | Potency [4]

CCCc1ccccc1O
inactive: Potency [1] | Potency [2] | Potency [3] | Potency [4]

COC(=O)c1c(C)cc(O)c(C)c1O
inactive: Potency [1] | Potency [2] | Potency [3] | Potency [4]

O=C(Cl)c1c(Cl)c(Cl)c(C(=O)Cl)c(Cl)c1Cl
inactive: Potency [1] | Potency [2] | Potency [3] | Potency [4]

OC[C@H]1O[C@@H](Oc2ccc(O)cc2)[C@H](O)[C@@H](O)[C@@H]1O
inactive: Potency [1] | Potency [2] | Potency [3] | Potency [4]

C=CCc1ccc(O)c(OC)c1
inactive: Potency [1] | Potency [2] | Potency [3] | Potency [4]

C=COCCOCCOC=C
inactive: Potency [1] | Potency [2] | Potency [3] | Potency [4]

COCCOCCOCCOCCO
inactive: Potency [1] | Potency [2] | Potency [3] | Potency [4]

CSc1ccc(O)cc1C
inactive: Potency [1] | Potency [2] | Potency [3] | Potency [4]

OC[C@H]1O[C@@H]2O[C@H]3[C@H](O)[C@@H](O)[C@@H](O[C@H]4[C@H](O)[C@@H](O)[C@@H](O[C@H]5[C@H](O)[C@@H](O)[C@@H](O[C@H]6[C@H](O)[C@@H](O)[C@@H](O[C@H]7[C@H](O)[C@@H](O)[C@@H](O[C@H]8[C@H](O)[C@@H](O)[C@@H](O[C@H]1[C@H](O)[C@H]2O)O[C@@H]8CO)O[C@@H]7CO)O[C@@H]6CO)O[C@@H]5CO)O[C@@H]4CO)O[C@@H]3CO
inactive: Potency [1] | Potency [2] | Potency [3] | Potency [4]

Cc1[nH]nc2c1N=C(c1ccccc1Cl)c1cc([N+](=O)[O-])ccc1N2
inactive: Potency [1] | Potency [2] | Potency [3] | Potency [4]

CCCCCCCCCCC
inactive: Potency [1] | Potency [2] | Potency [3] | Potency [4]

O=C(/C=C/c1ccc(O)c(O)c1)O[C@@H](C(=O)O)[C@@H](OC(=O)/C=C/c1ccc(O)c(O)c1)C(=O)O
inactive: Potency [1] | Potency [2] | Potency [3] | Potency [4]

Cc1cc(C)cc(OCC2CNC(=O)O2)c1 (stereo not given)
inactive: Potency [1] | Potency [2] | Potency [3] | Potency [4]

C=CCCC
inactive: Potency [1] | Potency [2] | Potency [3] | Potency [4]

CO[Si](OC)(OC)OC
inactive: Potency [1] | Potency [2] | Potency [3] | Potency [4]

C[C@H](N)[C@H](O)c1cccc(O)c1
inactive: Potency [1] | Potency [2] | Potency [3] | Potency [4]

O[C@@H](COc1cccc2ncccc12)CN1CCN(C2c3ccccc3[C@@H]3[C@H](c4ccccc42)C3(F)F)CC1 (stereo not given in full)
inactive: Potency [1] | Potency [2] | Potency [3] | Potency [4]

Cc1c(Cl)cccc1[N+](=O)[O-]
inactive: Potency [1] | Potency [2] | Potency [3] | Potency [4]

O=C1CCCC(=O)O1
inactive: Potency [1] | Potency [2] | Potency [3] | Potency [4]

NC(=O)NS(=O)(=O)c1ccc(N)cc1
inactive: Potency [1] | Potency [2] | Potency [3] | Potency [4]

CC(C)CCCC(C)CCCC(C)CCCCC(C)CCCC(C)CCCC(C)C (stereo not given)
inactive: Potency [1] | Potency [2] | Potency [3] | Potency [4]

CC(C)c1nc(CN(C)C(=O)N[C@H](C(=O)N[C@@H](Cc2ccccc2)C[C@H](O)[C@H](Cc2ccccc2)NC(=O)OCc2cncs2)C(C)C)cs1
inactive: Potency [1] | Potency [2] | Potency [3] | Potency [4]

C[C@]12CCC(=O)C=C1[C@@H]1C[C@@H]1[C@H]1[C@@H]3[C@@H]4C[C@@H]4[C@@]4(CCC(=O)O4)[C@@]3(C)CC[C@@H]12
inactive: Potency [1] | Potency [2] | Potency [3] | Potency [4]

C=C(C#N)C(=O)OCC
inactive: Potency [1] | Potency [2] | Potency [3] | Potency [4]

CCCCCC(C)=O
inactive: Potency [1] | Potency [2] | Potency [3] | Potency [4]

CCN1CCN(C(=O)N[C@@H](C(=O)N[C@@H]2C(=O)N3[C@@H]2SC(C)(C)[C@H]3C(=O)O)c2ccccc2)C(=O)C1=O
inactive: Potency [1] | Potency [2] | Potency [3] | Potency [4]

OCCOc1cccc(OCCO)c1
inactive: Potency [1] | Potency [2] | Potency [3] | Potency [4]

CC(C)(C)c1cccc(C(C)(C)C)c1O
inactive: Potency [1] | Potency [2] | Potency [3] | Potency [4]

CC(C)(c1ccc(O)cc1)c1ccc(O)cc1
inactive: Potency [1] | Potency [2] | Potency [3] | Potency [4]

Cc1c(F)cc2c(=O)c(C(=O)O)cn3c2c1CCC3C (stereo not given)
inactive: Potency [1] | Potency [2] | Potency [3] | Potency [4]

NCCCCCCN
inactive: Potency [1] | Potency [2] | Potency [3] | Potency [4]

Cc1ccccc1S(N)(=O)=O
inactive: Potency [1] | Potency [2] | Potency [3] | Potency [4]

CC1=C(C=O)C(C)(C)CCC1
inactive: Potency [1] | Potency [2] | Potency [3] | Potency [4]

CCCCCCCCCCCCCCO
inactive: Potency [1] | Potency [2] | Potency [3] | Potency [4]

O=C(COc1ccc(Cl)cc1)N1CCN(Cc2ccc3c(c2)OCO3)CC1
inactive: Potency [1] | Potency [2] | Potency [3] | Potency [4]

c1ccc2nccnc2c1
inactive: Potency [1] | Potency [2] | Potency [3] | Potency [4]

CN(C)C(=O)NC1(c2ccccc2)CCN(CCC[C@]2(c3ccc(Cl)c(Cl)c3)CCCN(C(=O)c3ccccc3)C2)CC1
inactive: activity, negative = inhibition [1] -4.11% [at 23.6 µM] | activity change, negative = inhibition [2] 0.197% [at 23.6 µM] | activity change, negative = inhibition [3] -16% [at 23.8 µM] | activity change, negative = inhibition [4] 4.25% [at 23.6 µM]

C1CCSC1
inactive: Potency [1] | Potency [2] | Potency [3] | Potency [4]

CC(C)CCOC(=O)/C=C/c1ccccc1
inactive: Potency [1] | Potency [2] | Potency [3] | Potency [4]

Nc1nc2c(ncn2COC(CO)CO)c(=O)[nH]1
inactive: Potency [1] | Potency [2] | Potency [3] | Potency [4]

O=C(O)C(=O)Cc1ccccc1
inactive: Potency [1] | Potency [2] | Potency [3] | Potency [4]

COC(=O)/C=C/c1ccccc1
inactive: Potency [1] | Potency [2] | Potency [3] | Potency [4]

Cc1cc(C)c(N)c(Cl)c1
inactive: Potency [1] | Potency [2] | Potency [3] | Potency [4]

CCN(Cc1c(F)cccc1Cl)c1c([N+](=O)[O-])cc(C(F)(F)F)cc1[N+](=O)[O-]
inactive: Potency [1] | Potency [2] | Potency [3] | Potency [4]

CC(O)COc1ccccc1 (stereo not given)
inactive: Potency [1] | Potency [2] | Potency [3] | Potency [4]

CCCCCCCCCCCCC
inactive: Potency [1] | Potency [2] | Potency [3] | Potency [4]

CCc1nccnc1CC
inactive: activity, negative = inhibition [1] 2.95% [at 23.6 µM] | activity change, negative = inhibition [2] -0.515% [at 23.6 µM] | activity change, negative = inhibition [3] 3.3% [at 23.8 µM] | activity change, negative = inhibition [4] 0.443% [at 23.6 µM]

CC(C)S
inactive: Potency [1] | Potency [2] | Potency [3] | Potency [4]

CC(CC(=O)O)CC(C)(C)C (stereo not given)
inactive: Potency [1] | Potency [2] | Potency [3] | Potency [4]

Nc1nc2c(ncn2CCC(CO)CO)c(=O)[nH]1
inactive: Potency [1] | Potency [2] | Potency [3] | Potency [4]

Cn1cnc2c(F)c(Nc3ccc(Br)cc3Cl)c(C(=O)NOCCO)cc21
inactive: Potency [1] | Potency [2] | Potency [3] | Potency [4]

CCCCCCCC/C=C\CCCCCCCC(=O)O
inactive: Potency [1] | Potency [2] | Potency [3] | Potency [4]

Cc1nc2c([nH]1)c(=O)n(C)c(=O)n2Cc1ccco1
inactive: Potency [1] | Potency [2] | Potency [3] | Potency [4]

COc1ccc(S(=O)(=O)Nc2nnc(CC(C)C)s2)cc1
inactive: Potency [1] | Potency [2] | Potency [3] | Potency [4]

CCCCC/C(=C\c1ccccc1)CO
inactive: Potency [1] | Potency [2] | Potency [3] | Potency [4]

Oc1ccc2c(c1)OCO2
inactive: Potency [1] | Potency [2] | Potency [3] | Potency [4]

CC(=O)[C@H]1CC[C@H]2[C@@H]3CC=C4C[C@@H](O)CC[C@]4(C)[C@H]3CC[C@]12C
inactive: Potency [1] | Potency [2] | Potency [3] | Potency [4]

CCOc1ccc(NC(N)=O)cc1
inactive: Potency [1] | Potency [2] | Potency [3] | Potency [4]
